# Results filed as inconclusive are left out. Active and inactive are the calls of the source.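 The calls were made as follows, unless noted: active = inhibition above the screen-wide mean plus 3 SD, about 51%; inactive = the rest.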 Peptide text beside a SMILES is read from it. * marks the point of attachment. Boc = CC(C)(C)OC(=O)*; OBn = c1ccc(CO*)cc1
# What was measured:
# [1] = yeast TOR pathway RPL19A-GFP modulators, primary screen, cell-based, S. cerevisiae, multiplex flow cytometry (AID 1862; in the data active = percent of DMSO control GFP below about 86%;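 also: lower values mimic rapamycin by blocking the RPL19A rise seen in DMSO cells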); conditions: S. cerevisiae RPL19A-GFP strain, flow cytometry fluorescence, 3 h; at 10 µM; stronger effect = lower value
# [2] = modulators of MEP2-GFP levels in yeast, primary screen, S. cerevisiae, multiplex flow cytometry (AID 1867;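 active = GFP response, as percent of the DMSO control, above the screen-wide mean plus 3 SD, about 139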;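 also: median GFP channel fluorescence of barcode-gated MEP2-GFP cells measured by flow cytometry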); conditions: S. cerevisiae MEP2-GFP strain, 3 h, at 10 µM, stronger effect = higher value, 100% means same as DMSO wells
# [3] = modulators of CIT2-GFP expression in yeast, primary screen, S. cerevisiae, GFP fusion, multiplex flow cytometry (AID 1870;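 active = percent response above a set limit, the screen-wide mean plus 3 SD, cut at about 130% in these data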;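 also: barcoded CIT2-GFP strain pooled with four other GFP strains with rapamycin as positive control; median GFP fluorescence per well over plate mean of DMSO wells so 100% = DMSO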); conditions: 3 h, at 10 µM, stronger effect = higher value
# [4] = modulators of LAP4-GFP expression in yeast, primary screen, S. cerevisiae, multiplex flow cytometry (AID 1873;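 active = GFP signal, as percent of the solvent control, above the screen mean plus 3 SD, about 149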); conditions: 3 h, at 10 µM, stronger effect = higher value
# [5] = modulators of AGP1-GFP expression in yeast TOR pathway, primary screen, cell-based, multiplex flow cytometry, S. cerevisiae (AID 1887;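 active = GFP signal above the screen-wide mean plus 3 SD, that is over about 124.5% of the solvent control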;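 also: AGP1-GFP fusion strain of S. cerevisiae within a five-strain barcoded multiplex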); conditions: 3 h, at 10 µM, stronger effect = higher value
# [6] = inhibitors of CD8+ T cell-vesicle binding, pilot screen, LFA-1/ICAM-1 modulator project, MLPCN validation set, flow cytometry (AID 2523;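 active = response below a set limit, under 55% cells CD8-positive and vesicle-bound, and CD8 cells' 90th-percentile brightness under 279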;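 as to vesicle binding response: mean PE anti-B7-1 fluorescence of CD8+ cells relative to row control; 100% = QL9-loaded vesicles with DMSO vehicle in the same plate row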); conditions: 2C mouse CD8+ T cells, at 7 µM, stronger effect = lower value; double positive events: measured here: CD8+/vesicle+ event percentage
# [7] = biological target: Integrin beta-1 (Homo sapiens) + Integrin alpha-4 (Homo sapiens) (UniProt P13612+P05556); experiment: inhibition of HUTS-21 binding to VLA-4, pilot screen, VLA-4 allosteric modulator project, U937 cells, HUTS-21 mAb, flow cytometry, validation set (AID 2674;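 active = inhibition above 50%, about 3 SD of the validation set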;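 also: antibody binding induced by the VLA-4 ligand LDV present at three times its Kd; 0% = LDV ligand with antibody and no compound and 100% = antibody without LDV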); conditions: HUTS-21 LIBS mAb binding, at 6.7 µM, stronger effect = higher value, binding induced by LDV ligand
# Integrin beta-1 (Homo sapiens) + Integrin alpha-4 (Homo sapiens), sequence (P05556 whole entry, looked up): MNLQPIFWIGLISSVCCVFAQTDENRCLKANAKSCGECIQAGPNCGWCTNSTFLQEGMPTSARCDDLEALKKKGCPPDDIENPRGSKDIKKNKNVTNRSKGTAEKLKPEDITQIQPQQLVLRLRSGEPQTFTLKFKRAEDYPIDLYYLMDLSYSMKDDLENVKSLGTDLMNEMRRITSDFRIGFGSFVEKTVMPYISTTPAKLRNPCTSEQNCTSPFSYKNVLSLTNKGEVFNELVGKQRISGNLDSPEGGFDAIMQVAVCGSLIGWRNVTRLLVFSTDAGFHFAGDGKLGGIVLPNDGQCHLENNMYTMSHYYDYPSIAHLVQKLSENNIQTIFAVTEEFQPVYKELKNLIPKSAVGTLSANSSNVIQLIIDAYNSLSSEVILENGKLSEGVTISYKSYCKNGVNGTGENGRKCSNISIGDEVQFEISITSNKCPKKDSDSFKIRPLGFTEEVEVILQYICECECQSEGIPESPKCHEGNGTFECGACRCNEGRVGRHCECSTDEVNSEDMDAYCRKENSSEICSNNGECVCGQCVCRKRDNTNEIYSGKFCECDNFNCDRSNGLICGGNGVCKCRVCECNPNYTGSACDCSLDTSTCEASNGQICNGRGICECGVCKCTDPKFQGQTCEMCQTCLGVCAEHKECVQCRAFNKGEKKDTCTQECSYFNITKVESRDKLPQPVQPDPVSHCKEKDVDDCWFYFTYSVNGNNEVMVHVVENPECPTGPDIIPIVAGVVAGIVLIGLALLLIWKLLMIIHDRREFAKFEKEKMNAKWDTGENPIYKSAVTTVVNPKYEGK
# Integrin beta-1 (Homo sapiens) + Integrin alpha-4 (Homo sapiens), sequence (P13612 whole entry, looked up): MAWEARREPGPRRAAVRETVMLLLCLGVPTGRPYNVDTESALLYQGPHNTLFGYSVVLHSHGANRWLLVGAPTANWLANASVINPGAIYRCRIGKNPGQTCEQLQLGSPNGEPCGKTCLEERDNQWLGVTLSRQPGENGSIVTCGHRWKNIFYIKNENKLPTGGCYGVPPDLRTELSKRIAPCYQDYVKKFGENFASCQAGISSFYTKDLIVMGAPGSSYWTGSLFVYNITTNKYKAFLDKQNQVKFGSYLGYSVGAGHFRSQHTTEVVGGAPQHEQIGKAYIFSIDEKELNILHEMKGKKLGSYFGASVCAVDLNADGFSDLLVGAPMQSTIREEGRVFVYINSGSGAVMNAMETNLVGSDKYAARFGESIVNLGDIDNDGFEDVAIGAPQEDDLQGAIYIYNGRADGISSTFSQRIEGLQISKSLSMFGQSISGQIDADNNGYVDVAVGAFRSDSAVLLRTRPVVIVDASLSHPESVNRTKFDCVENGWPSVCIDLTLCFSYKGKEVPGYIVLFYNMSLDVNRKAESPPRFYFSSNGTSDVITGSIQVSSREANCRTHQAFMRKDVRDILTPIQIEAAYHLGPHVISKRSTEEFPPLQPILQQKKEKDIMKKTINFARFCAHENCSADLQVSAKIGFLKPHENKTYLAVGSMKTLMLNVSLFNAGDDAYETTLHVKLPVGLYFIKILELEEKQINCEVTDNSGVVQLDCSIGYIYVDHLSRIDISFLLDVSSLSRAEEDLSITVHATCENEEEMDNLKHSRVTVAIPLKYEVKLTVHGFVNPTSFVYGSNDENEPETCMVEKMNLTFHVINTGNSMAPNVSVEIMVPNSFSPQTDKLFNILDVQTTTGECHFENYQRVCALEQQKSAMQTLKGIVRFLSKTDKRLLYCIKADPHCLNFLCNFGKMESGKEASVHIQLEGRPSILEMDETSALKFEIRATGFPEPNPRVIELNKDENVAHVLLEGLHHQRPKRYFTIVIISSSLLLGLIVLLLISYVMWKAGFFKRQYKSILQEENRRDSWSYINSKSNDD
# [8] = superoxide lowering in aged yeast cells, pilot screen, validation compound set (AID 2706;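 active = superoxide response below 65% of plate, a cut near 3 SD across the whole screen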;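 also: yeast exposed to compound for one week at 30 degrees C before staining; 100% = mean of all compound wells on the same plate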); conditions: S. cerevisiae aging, superoxide DHE fluorescence; at 10 µM, stronger effect = lower value
# [9] = biological target: Beta-adrenergic receptor kinase 1 (Homo sapiens) (UniProt P25098); experiment: GRK2 binders displacing RNA aptamer, biochemical, validation, human GRK2, bead flow cytometry (AID 488806;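 active = aptamer binding inhibition above 30%, about 3 SD of noise from non-fluorescent compounds; inactive = inhibition at or below 30%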); conditions: bead-bound GRK2, FAM-aptamer displacement, at 10 µM, stronger effect = higher value
# Beta-adrenergic receptor kinase 1 (Homo sapiens), sequence (P25098 whole entry, looked up): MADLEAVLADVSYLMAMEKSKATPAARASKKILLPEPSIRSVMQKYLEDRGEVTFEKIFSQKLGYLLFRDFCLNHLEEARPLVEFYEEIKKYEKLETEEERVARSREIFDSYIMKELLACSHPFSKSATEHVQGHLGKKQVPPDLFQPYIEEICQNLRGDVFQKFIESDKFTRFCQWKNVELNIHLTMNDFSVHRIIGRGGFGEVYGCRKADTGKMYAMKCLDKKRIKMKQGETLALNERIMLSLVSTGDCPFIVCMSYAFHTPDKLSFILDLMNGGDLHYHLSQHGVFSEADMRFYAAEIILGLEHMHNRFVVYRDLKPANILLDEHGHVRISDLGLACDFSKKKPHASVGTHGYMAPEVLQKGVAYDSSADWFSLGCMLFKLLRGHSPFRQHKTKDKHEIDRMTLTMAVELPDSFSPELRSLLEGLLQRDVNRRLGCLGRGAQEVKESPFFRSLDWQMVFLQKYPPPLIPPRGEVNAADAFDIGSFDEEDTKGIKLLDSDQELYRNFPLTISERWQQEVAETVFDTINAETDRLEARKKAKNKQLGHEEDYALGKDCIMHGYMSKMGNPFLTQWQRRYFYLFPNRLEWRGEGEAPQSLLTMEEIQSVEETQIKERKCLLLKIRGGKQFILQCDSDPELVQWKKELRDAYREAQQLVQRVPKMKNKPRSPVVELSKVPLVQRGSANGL
# [10] = biological target: AP-2 complex subunit beta (Homo sapiens) (UniProt P63010); experiment: inhibitors of arrestin peptide binding to AP2, pilot screen, biochemical, validation set, GST-AP2 beads, flow cytometry (AID 504541;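 active = inhibition above 54%, about 3 SD of non-fluorescent compounds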;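 also: AP2 carries R879A mutation and is captured from E. coli lysate; bead-bound FITC arrestin peptide fluorescence measuring arrestin peptide binding to AP2; 0% = DMSO wells and 100% = excess unlabeled arrestin peptide control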); conditions: FITC arrestin peptide, at 10 µM, stronger effect = higher value, AP2 beta2 appendage fragment, R879A mutant
# AP-2 complex subunit beta (Homo sapiens), sequence (P63010 whole entry, looked up, the tested form may be a part, one chain of several): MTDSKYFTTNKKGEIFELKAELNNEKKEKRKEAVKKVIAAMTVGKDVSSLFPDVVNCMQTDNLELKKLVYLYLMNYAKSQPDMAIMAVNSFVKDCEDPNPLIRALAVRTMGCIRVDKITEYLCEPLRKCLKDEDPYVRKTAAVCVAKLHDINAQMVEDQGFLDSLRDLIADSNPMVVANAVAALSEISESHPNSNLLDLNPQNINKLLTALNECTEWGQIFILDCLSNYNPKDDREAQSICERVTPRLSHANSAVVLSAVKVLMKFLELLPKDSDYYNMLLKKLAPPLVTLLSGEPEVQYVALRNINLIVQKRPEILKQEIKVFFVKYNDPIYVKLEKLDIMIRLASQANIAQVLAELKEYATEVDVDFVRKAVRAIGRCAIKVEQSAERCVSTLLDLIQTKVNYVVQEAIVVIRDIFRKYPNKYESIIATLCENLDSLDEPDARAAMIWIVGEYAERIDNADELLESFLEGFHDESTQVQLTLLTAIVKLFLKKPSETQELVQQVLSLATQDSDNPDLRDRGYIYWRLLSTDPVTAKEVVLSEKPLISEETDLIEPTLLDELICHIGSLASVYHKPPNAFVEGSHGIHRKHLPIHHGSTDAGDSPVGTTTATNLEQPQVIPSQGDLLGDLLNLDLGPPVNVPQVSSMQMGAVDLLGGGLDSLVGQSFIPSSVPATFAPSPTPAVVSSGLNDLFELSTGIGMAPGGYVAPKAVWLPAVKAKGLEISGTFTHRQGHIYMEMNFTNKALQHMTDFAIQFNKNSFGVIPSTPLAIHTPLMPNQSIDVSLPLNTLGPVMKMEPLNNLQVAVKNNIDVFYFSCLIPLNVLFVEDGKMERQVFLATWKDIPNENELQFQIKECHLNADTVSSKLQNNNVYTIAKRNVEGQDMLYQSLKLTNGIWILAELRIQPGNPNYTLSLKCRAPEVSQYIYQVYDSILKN
# [11] = yeast V-ATPase proton transport modulators, S. cerevisiae, pHLuorin, HTS validation (AID 504600; in the data active = response above about 15%;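 also: plate controls were DMSO for no effect and reference compound for full effect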); conditions: S. cerevisiae pHLuorin cytosolic pH, at 10 µM, stronger effect = higher value
# [12] = system: anti-desmoglein-3 scFv antibody binding to human DSG3; experiment: inhibitors of anti-DSG3 scFv binding to DSG3, pilot screen, biochemical, validation compound set, bead-based, flow cytometry (AID 588368;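 active = binding below the plate cutoff, the plate median minus 3 SD, with a reading above zero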;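 also: signal is the median channel fluorescence of bead-bound GFP antibody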); conditions: Protein G beads, DSG3-Fc, scFv-GFP binding, at 10 µM, stronger effect = lower value
# [13] = inhibitors of fungal efflux pumps CDR1, CDR2, MDR1, pilot screen, validation compound set, multiplex, phenotypic (AID 588506;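 active = efflux inhibition above 0.42, the validation set average plus 4 SD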;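 also: Nile Red retained in cells so higher fluorescence means more efflux inhibition; 0 = negative control wells and 1 = enniatin B 25 µM full block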); conditions: S. cerevisiae pump-expressing triplex, Nile Red efflux flow cytometry; at 10 µM; stronger effect = higher value; the pumps come from Candida albicans
# [14] = biological target: ATP-binding cassette sub-family B member 6 (Homo sapiens) (UniProt Q9NP58); experiment: ABCB6 transporter inhibitors, pilot screen, K562-ABCB6 cells, flow cytometry, validation set (AID 588550); conditions: K562-ABCB6 porphyrin accumulation, 1 h, at 10 µM, stronger effect = higher value;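 also: 0% = DMSO wells and 100% = benzethonium chloride 70 µM positive control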
# ATP-binding cassette sub-family B member 6 (Homo sapiens), sequence (Q9NP58 whole entry, looked up): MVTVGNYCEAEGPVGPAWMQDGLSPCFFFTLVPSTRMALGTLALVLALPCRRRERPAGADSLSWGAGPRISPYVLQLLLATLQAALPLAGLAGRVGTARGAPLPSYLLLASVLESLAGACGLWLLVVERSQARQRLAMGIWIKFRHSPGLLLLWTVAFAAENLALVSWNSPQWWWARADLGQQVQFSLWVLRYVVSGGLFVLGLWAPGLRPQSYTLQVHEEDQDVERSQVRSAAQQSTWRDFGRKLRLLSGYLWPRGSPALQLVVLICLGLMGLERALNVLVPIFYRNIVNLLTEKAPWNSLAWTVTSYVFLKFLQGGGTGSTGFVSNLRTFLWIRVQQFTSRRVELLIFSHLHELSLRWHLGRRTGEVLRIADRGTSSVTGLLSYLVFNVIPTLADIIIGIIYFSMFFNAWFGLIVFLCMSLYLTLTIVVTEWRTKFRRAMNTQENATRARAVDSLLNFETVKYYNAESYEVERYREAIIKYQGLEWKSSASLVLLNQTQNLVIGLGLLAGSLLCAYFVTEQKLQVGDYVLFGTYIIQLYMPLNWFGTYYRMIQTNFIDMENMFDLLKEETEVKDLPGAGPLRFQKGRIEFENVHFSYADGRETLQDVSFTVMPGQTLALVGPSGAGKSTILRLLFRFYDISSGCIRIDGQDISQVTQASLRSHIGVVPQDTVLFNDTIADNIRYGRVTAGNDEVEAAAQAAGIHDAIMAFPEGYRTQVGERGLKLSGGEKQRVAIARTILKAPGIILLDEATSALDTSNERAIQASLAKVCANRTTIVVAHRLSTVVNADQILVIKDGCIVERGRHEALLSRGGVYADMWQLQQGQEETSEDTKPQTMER
# [15] = promoters of myeloid differentiation in arrested cells, primary screen, cell-based, GFP/MAC1 double positive, flow cytometry, validation set (AID 588685;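 active = differentiation response of at least 50%, scaled between solvent and reference control, from cells with both markers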;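 also: compound exposure lasts four days before antibody staining and flow analysis; 0% = DMSO wells and 100% = 5 µM fulvestrant positive control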); conditions: ER-HoxA9 marrow cells, stronger effect = higher value, normalized: vehicle 0, fulvestrant 100
Compound,percent of DMSO control GFP [1],GFP response vs DMSO [2],percent response of DMSO control [3],GFP response vs DMSO [4],"GFP response, % of DMSO [5]",double positive events [6] [%],vesicle binding response [6],inhibition [7],superoxide response (% of plate) [8],aptamer binding inhibition [9],inhibition [10],response [11],binding (% of control) [12],efflux inhibition (fraction of control) [13],inhibition [14],differentiation response [15]
Cc1nc(C(=O)Nc2ccccc2Cl)cc2c1[nH]c1ccccc12,99.6% (inactive),108% (inactive),106% (inactive),100% (inactive),98.2% (inactive),53.9,172% (inactive),-1.17% (inactive),111% (inactive),1% (inactive),-0.33% (inactive),2.14% (inactive),95.4% (inactive),0.14 (inactive),11% (inactive),-9.89% (inactive)
COc1cc(OC)cc(C(=O)N[C@@H](CCSC)c2nc3ccccc3[nH]2)c1,98% (inactive),88.7% (inactive),105% (inactive),91.3% (inactive),96.4% (inactive),49.2,158% (inactive),-13.3% (inactive),98.5% (inactive),1% (inactive),-7.65% (inactive),0.15% (inactive),99.3% (inactive),-0.12 (inactive),3% (inactive),-8.27% (inactive)
CCN(CC)Cc1c[nH]c2c(C(=O)OC)cccc12,98.8% (inactive),104% (inactive),105% (inactive),102% (inactive),99.1% (inactive),60.2,183% (inactive),10% (inactive),98.4% (inactive),0% (inactive),12.3% (inactive),-5.36% (inactive),105% (inactive),-0.28 (inactive),7% (inactive),-24.4% (inactive)
CCN(CC)C(=O)c1ccc(O)c(OC)c1,94.2% (inactive),102% (inactive),98.8% (inactive),102% (inactive),102% (inactive),53.9,118% (inactive),25.9% (inactive),89% (inactive),0% (inactive),-2.62% (inactive),0.77% (inactive),101% (inactive),0.29 (inactive),15% (inactive),-9.89% (inactive)
COc1cc(C2CC(=O)NC3=C2C(=O)CC(C)(C)C3)ccc1O (stereo not given),99.6% (inactive),99.9% (inactive),105% (inactive),100% (inactive),103% (inactive),61.3,141% (inactive),11.9% (inactive),98.7% (inactive),4% (inactive),22.3% (inactive),-2.29% (inactive),96.5% (inactive),-0.09 (inactive),4% (inactive),0% (inactive)
CCN(Cc1ccncc1)Cc1nc(Cc2ccccc2Cl)no1,95.8% (inactive),98.9% (inactive),102% (inactive),95.4% (inactive),94.2% (inactive),53.4,164% (inactive),-12.4% (inactive),111% (inactive),2% (inactive),8.49% (inactive),2.76% (inactive),101% (inactive),0.25 (inactive),7% (inactive),-27.6% (inactive)
CC(C)CC(NC(=O)C(NC(=O)OC(C)(C)C)C(C)C)C(=O)NC(CCC(=O)OCc1ccccc1)C(N)=O (stereo not drawn) (Boc-Val-Leu-Glu(OBn)-NH2; configuration not given here),99.6% (inactive),98.9% (inactive),95.9% (inactive),84.3% (inactive),93.1% (inactive),65,186% (inactive),3.49% (inactive),94.3% (inactive),0% (inactive),2.78% (inactive),-7.35% (inactive),101% (inactive),0.41 (inactive),11% (inactive),22.4% (inactive)
CC(C)NC(=O)C1(c2ccccc2)CCOCC1,100% (inactive),95.9% (inactive),104% (inactive),99.4% (inactive),99.3% (inactive),62.2,191% (inactive),-51.5% (inactive),99.3% (inactive),4% (inactive),3.27% (inactive),0.02% (inactive),98.2% (inactive),-0.01 (inactive),4% (inactive),-0.2% (inactive)
NC(=O)OCC(COC(N)=O)c1ccccc1,104% (inactive),98.9% (inactive),102% (inactive),92.3% (inactive),103% (inactive),58.1,160% (inactive),1.62% (inactive),92.5% (inactive),4% (inactive),-15.7% (inactive),-9.57% (inactive),103% (inactive),-0.09 (inactive),5% (inactive),-1.82% (inactive)
CC(C)Cc1ccc(C(C)C(=O)Nc2ccc(O)cc2)cc1 (stereo not given),103% (inactive),105% (inactive),107% (inactive),106% (inactive),99.7% (inactive),58.6,178% (inactive),13.8% (inactive),110% (inactive),2% (inactive),33.6% (inactive),-13.1% (inactive),105% (inactive),0.14 (inactive),1% (inactive),0% (inactive)
Cc1cnc(C(=O)N2CCCC(C(=O)c3ccc(Cl)cc3C)C2)cn1 (stereo not given),104% (inactive),99.9% (inactive),105% (inactive),96.4% (inactive),101% (inactive),50,175% (inactive),-2.11% (inactive),109% (inactive),2% (inactive),21.9% (inactive),2.89% (inactive),101% (inactive),0.18 (inactive),-25% (inactive),-18% (inactive)
CN(C)c1nc(N(C)C)nc(N(C)C)n1,94.6% (inactive),103% (inactive),97.9% (inactive),97.4% (inactive),94.2% (inactive),63,181% (inactive),5.36% (inactive),95.5% (inactive),0% (inactive),47.8% (inactive),-8.12% (inactive),99.3% (inactive),0.78 (active),9% (inactive),14.3% (inactive)
OC[C@H]1O[C@@H](n2cnc3c(NC4CCCC4)ncnc32)[C@H](O)[C@@H]1O,96.8% (inactive),98.9% (inactive),98.8% (inactive),99.4% (inactive),98.4% (inactive),52.6,139% (inactive),6.29% (inactive),102% (inactive),4% (inactive),7.18% (inactive),-1.41% (inactive),104% (inactive),0.18 (inactive),2% (inactive),-8.27% (inactive)
Cc1ccc2c(c1)OC(=O)CC2c1ccccc1 (stereo not given),100% (inactive),104% (inactive),96.9% (inactive),102% (inactive),99.6% (inactive),58,168% (inactive),12.8% (inactive),111% (inactive),5% (inactive),31.1% (inactive),-9.91% (inactive),95.6% (inactive),0.06 (inactive),0% (inactive),-11.5% (inactive)
CC(=O)c1c(N)nc2n(c1=O)CCCCC2,103% (inactive),102% (inactive),108% (inactive),93.3% (inactive),102% (inactive),55.2,201% (inactive),14.7% (inactive),94.2% (inactive),4% (inactive),2.65% (inactive),0.91% (inactive),98.7% (inactive),-0.09 (inactive),10% (inactive),9.49% (inactive)
N#Cc1c2c(c(-c3ccccc3)[nH]c1=O)CCCC2,102% (inactive),98.9% (inactive),103% (inactive),85.3% (inactive),100% (inactive),56.8,158% (inactive),-7.7% (inactive),94% (inactive),3% (inactive),-4.92% (inactive),-1.34% (inactive),98.8% (inactive),-0.05 (inactive),5% (inactive),-22.8% (inactive)
c1cc2c(cc1C1CCCCC1)c1c3n2CCN=C3CCC1,98.1% (inactive),107% (inactive),99.8% (inactive),99.4% (inactive),93.1% (inactive),57.1,224% (inactive),-9.57% (inactive),98.8% (inactive),-9% (inactive),-7.03% (inactive),-0.63% (inactive),114% (inactive),0.03 (inactive),-1% (inactive),-9.89% (inactive)
COc1ccc(-c2[nH]ncc2C=O)cc1OC,99.3% (inactive),96.9% (inactive),106% (inactive),91.3% (inactive),95.8% (inactive),52,201% (inactive),-1.17% (inactive),93.7% (inactive),2% (inactive),11.3% (inactive),3.37% (inactive),101% (inactive),-0.12 (inactive),8% (inactive),-11.5% (inactive)
C/C(=N\N=C1\NC(=O)C(CC(=O)Nc2ccc(Cl)cc2)S1)c1ccco1 (stereo not given),105% (inactive),101% (inactive),104% (inactive),91.3% (inactive),99.1% (inactive),54.2,112% (inactive),-17% (inactive),101% (inactive),16% (inactive),3.65% (inactive),-0.13% (inactive),94.4% (inactive),0.22 (inactive),8% (inactive),0% (inactive)
COCCCC/C(=N\OCCN)c1ccc(C(F)(F)F)cc1,108% (inactive),108% (inactive),98.8% (inactive),93.3% (inactive),105% (inactive),60.3,182% (inactive),10% (inactive),102% (inactive),-7% (inactive),-0.39% (inactive),1.1% (inactive),91.7% (inactive),0.18 (inactive),3% (inactive),139% (active)

# — PubChem BioAssay
